# The supplement of paper PMC6555819
# Legend:
# Test in all cases: PBM binding z-score (relative to random genomic background probes); higher = stronger binding; sequences stand for … in GC…GCGATTGACAGCGTAGAATGAAGG
# [1] = system: FXR:RXRa (NR concentration 270 nM, RXRa partner concentration 90 nM)
# Procedure, shortened: (§1)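 Each nuclear receptor dimer, without ligand, was incubated for 1 h on custom Agilent 4×180K protein-binding microarrays. Binding was detected with antibodies against each partner (one per run), and scanned fluorescence was regression-normalized. The binding z-scores are referenced to random human genomic background probes.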
# [2] = system: LXRa:RXRa (NR concentration 270 nM, RXRa partner concentration 90 nM)
# Procedure, shortened: as §1
# [3] = system: LXRa homodimer (NR concentration 270 nM)
# Procedure, shortened: as §1
# [4] = system: LXRb:RXRa (NR concentration 270 nM, RXRa partner concentration 90 nM)
# Procedure, shortened: as §1
# [5] = system: LXRb homodimer (NR concentration 270 nM)
# Procedure, shortened: as §1
# [6] = system: PPARa:RXRa (NR concentration 270 nM, RXRa partner concentration 90 nM)
# Procedure, shortened: as §1
# [7] = system: PPARg:RXRa (NR concentration 180 nM, RXRa partner concentration 90 nM)
# Procedure, shortened: as §1
# [8] = system: PPARg:RXRa 270nM:90nM, anti-RXR (NR concentration 270 nM, RXRa partner concentration 90 nM)
# Procedure, shortened: as §1
# [9] = system: PPARg:RXRa 30nM:10nM, anti-RXR (NR concentration 30 nM, RXRa partner concentration 10 nM)
# Procedure, shortened: as §1
# [10] = system: PPARg:RXRa 90nM:30nM, anti-RXR (NR concentration 90 nM, RXRa partner concentration 30 nM)
# Procedure, shortened: as §1
Sequence,PBM binding z-score [1],PBM binding z-score [2],PBM binding z-score [3],PBM binding z-score [4],PBM binding z-score [5],PBM binding z-score [6],PBM binding z-score [7],PBM binding z-score [8],PBM binding z-score [9],PBM binding z-score [10]
TCATAGAGGTAAATGCTAGGTGAAAGTCCGATCT,0.371,1.08,-0.125,0.395,-0.74,1.24,0.339,1.7,2.66,2.06
TGAATGAGGTTACAAGATCAGGGAACGTTGCAAA,1.8,1.28,-0.302,1.34,-0.31,3.09,2.14,2.54,1.05,1.65
TCTTCTAGATCAAGCAGGTTAAGAAAGCCTGAGT,0.122,0.597,-0.208,0.619,-0.0275,0.769,-0.479,1.7,3.16,2.53
GCATATAGGTAATACAAGGTTAAAGTCCGATTGT,0.589,5.43,4.13,2.63,-0.0858,2.39,1.69,1.5,0.655,0.992
CCTACTGGGCCAAGGTGATTGATCAGTCAAAGCA,-0.711,-0.732,-0.784,-0.722,-1.14,0.274,1.29,2.08,0.0836,1.45
TTACCAAGGTGAAGGTAGTTGATCCCTCTGTAGA,0.475,0.286,-0.482,0.307,-0.931,1.44,0.324,1.29,0.219,0.784
TCTCGGACGACACGAAAGGTCAGAGCTCGACATC,2.91,3.74,2.39,3.3,0.313,3.69,1.12,2.86,2.84,2.66
CCTTACGGGTCACTCCAAGTTATAGCATCGGAGT,4.3,4.77,0.264,2.99,0.193,4.54,3.18,3.68,1.12,2.66
GCTTGCGGGTCAAAGGTTATAGCATGAATAGAAT,7,5.1,0.347,5.46,-0.491,7.24,11.2,9.57,9.43,9.99
CATACAGGGTCAGCTCGGCCAGAGTAGGGACGGC,4.13,2.91,-0.117,2.06,0.463,3.97,2.99,2.64,0.565,1.72
ATCTCTAGGTAAAGATTGTTCAGTGAATGCAAAT,0.226,0.124,0.091,0.234,0.621,0.0998,0.137,0.495,0.342,0.381
ATATGTAGGTTACATCCGGCTCATTCAGGCTATG,0.486,2.28,0.223,1.13,0.756,3.04,4.81,3.99,1.57,3.14
GCGACTGGGGCAAAGCGGGTTACCATAAGGTTGG,0.373,-0.0696,-0.512,0.27,-0.709,1.42,1.15,1.47,-0.245,0.845
TCTATTAGTTGTTTAGGGCAACCGAAACAGCGGA,0.479,0.468,0.25,0.727,1.15,0.938,-0.0257,2.1,3.88,2.99
CGAACTAGGTCATTGACAGGTCAGTGAATAGTAA,4.77,4.22,2.06,3.2,0.218,5.01,7.86,6.55,3.81,6.32
TCTAGTTGGTCAAAGATCACACACTCGAAATGCG,1.08,0.894,0.461,1.25,0.389,3.18,5.95,6.52,5.72,6.88
CATACAGGGTCAGCTAGGCCAGAGTAGGGACGGC,4.68,2.84,-0.378,2.27,0.142,4.64,3.58,3.06,0.957,2.2
TCAGACAGGTTAAGGTAACTCAGGTACGCAGTCG,1.49,2.63,0.305,1.79,0.039,1.93,0.858,2.5,4.03,3.21
AGTCAAAGTTCAACTAGGTAACGTAAGATATGCT,7.15,6.16,4.88,4.22,1.72,5.32,7.34,6.67,4.2,6.24
ATATGTAGGCTAAGGGTCATTCAGGTTGGTTCGC,3.79,3.76,1.84,3.73,1.39,6.17,10.2,8.9,9.28,9.65
CGACCAAGGTCAATGCTAGGTCAGTGAAAGCATT,6.54,5.4,1.97,3.95,0.214,4.99,3.99,4.62,1.63,3.37
AATCCAGGGTCACTAGGCCAGAGTAGGTACGAAT,5.69,4.8,0.376,3.92,0.621,5.78,7.8,6.61,3.93,5.73
ATATGTAGGTTAAGGGTCATTCGGGTTGGTTCGC,5.36,4.83,3.47,4.62,1.81,6.53,12.2,10.3,11.7,12.2
